Results taken from PubChem BioAssay AID651821 (The Scripps Research Institute Molecular Screening Center, 2012).
Out of some 370,000 compounds screened, about 4,700 (1.3%) were called active.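 How the source made its calls: active means inhibition above the plate cutoff, the mean of all test compounds on that plate plus 3 SD (cut at about 35% in these data); inactive means the rest.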 The full list was thinned out, with actives kept by preference.

Assay: small molecules binding CAG repeat RNA – biochemical, fluorescence, primary screen (AID 651821);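 further: 0% = DMSO alone and 100% = 100 µM mitoxantrone as full dye displacement; higher means more dye released from RNA so lower well fluorescence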
Conditions: r(CAG) RNA repeat, TO-PRO-1 dye displacement fluorescence; at 3 µM; stronger effect = higher value

Row | Compound | inhibition
1 | CN1C(=O)C(Br)(Br)CC1c1cccnc1 (centres undefined) | 1.36% (inactive)
2 | COc1ccc(Cl)cc1C=CC=Nc1ccc(S(N)(=O)=O)cc1 | 14.6% (inactive)
3 | CCOc1ccc(CC(=O)Nc2ccc(S(=O)(=O)Nc3cc(C)on3)cc2)cc1OCC | 22.4% (inactive)
4 | Nc1ncnc2c1ncn2[C@@H]1O[C@H](C(=O)N[C@@H](CCc2ccccc2)C(=O)NCC(=O)N2CCOCC2)[C@@H](O)[C@H]1O | 4.42% (inactive)
5 | O=C(N/N=C/c1ccsc1)c1cc(O)cc(O)c1 | 9.53% (inactive)
6 | O=C(CSc1nnc(-c2ccccn2)n1-c1ccccc1)Nc1ccc2cn[nH]c2c1 | 3.05% (inactive)
7 | CCc1cccc(C)c1N(C(=O)Cn1c(CO)nc2ccccc21)C(C)COC (centres undefined) | -9.89% (inactive)
8 | CC(=O)N1c2ccc(S(=O)(=O)N3CCC(C(=O)NCc4ccc(F)cc4)CC3)cc2CC1C (centres undefined) | 1.14% (inactive)
9 | CC1CC(C)CN(S(=O)(=O)c2ccc(C(=O)NN3CCOCC3)cc2)C1 (centres undefined) | -3.03% (inactive)
10 | Cc1ccc(C(=O)C2CCN(CC(=O)NCCC(C)C)CC2)cc1 | -4.12% (inactive)
11 | COc1ccc(-c2cc(C(=O)NC(C(=O)O)C(C)C)c(C)o2)cc1OC (centres undefined) | 6.76% (inactive)
12 | O=C(CCC1CCCN(Cc2ccc(O)c(Cl)c2)C1)NCc1ccccc1F (centres undefined) | -2.68% (inactive)
13 | COc1ccc(CNC(=O)CCC(=O)Nc2nnc(C(C)C)s2)cc1 | -3.44% (inactive)
14 | CC(=O)C1=C(C)N(Cc2ccc(Cl)cc2)C(=S)NC1c1ccc(F)cc1 (centres undefined) | 5.48% (inactive)
15 | Cc1ccc2nc(CN(C)C(=O)[C@@H](Cc3ccccc3)NC(=O)[C@H]3O[C@@H](n4ccc(=O)[nH]c4=O)[C@H](O)[C@@H]3O)[nH]c2c1 | 0.21% (inactive)
16 | COc1ccccc1C1C(C#N)=C(N)Oc2c1c(-c1ccccc1)nn2-c1ccccc1 (centres undefined) | 54.6% (active)
17 | COc1ccc(C(=O)c2c(C)oc3cc([N+](=O)[O-])c(O)c([N+](=O)[O-])c23)cc1 | 24.7% (inactive)
18 | Cc1ccc(S(=O)(=O)N2C[C@H]3C(=O)C[C@@H](c4cccc5ccccc45)N(S(=O)(=O)c4ccc(C)cc4)[C@H]3C[C@H]2c2ccc(Cl)cc2)cc1 | 13.6% (inactive)
19 | COC(=O)Cc1cc(=O)n(-c2nc3ccccc3s2)[nH]1 | 60.6% (active)
20 | CN(Cc1ccc2nsnc2c1)Cc1nc(Cc2cccc(F)c2)no1 | -4.71% (inactive)
21 | CC(=O)Nc1ccc(C(=O)CSc2nc3ccc(C)cc3[nH]2)cc1 | 14.5% (inactive)

Row | Compound | inhibition
22 | CCN(CC(=O)Nc1c(F)cccc1F)C(=O)CN1c2cccc3cccc(c23)S1(=O)=O | -4.19% (inactive)
23 | CC(Oc1cccc(Cl)c1)C(=O)Nc1ccc(S(=O)(=O)Nc2ncccn2)cc1 (centres undefined) | 8.9% (inactive)
24 | COc1ccccc1CCn1cnc(-c2ccccc2)c1C(C)C | -1.16% (inactive)
25 | Cc1ccsc1-c1cc(C(=O)O)c2c(ccc3ccccc32)n1 | 9.82% (inactive)
26 | CCn1cc(C(=O)NCC2COc3ccccc3O2)c2cc(OC)c(OC)cc2c1=O (centres undefined) | 53.3% (active)
27 | Cc1cc2nc3c(=O)[nH]c(=O)nc-3n(C[C@H](O)[C@H](O)[C@H](O)CO)c2cc1C | -477% (inactive)
28 | N#Cc1ccc(OC[C@@H](O)CN2CCC(C(O)(c3ccccc3)c3ccccc3)CC2)c(F)c1 | -3.22% (inactive)
29 | Cc1ccccc1S(=O)(=O)NC(=O)C1(C)CCN1C(=O)C1(c2ccc(Cl)cc2)CC1 (centres undefined) | 33.6% (inactive)
30 | CN(CCc1ccccc1)C(=O)Cn1nc(-c2ccccc2)ccc1=O | -2.33% (inactive)
31 | COC(=O)[C@H](CC(C)C)NS(=O)(=O)c1c(F)cccc1F | 0.25% (inactive)
32 | CN(CCO)c1cccc2c1S(=O)(=O)N(Cc1cn(Cc3ccc(C(F)(F)F)cc3)nn1)Cc1ccccc1O2 | -1.07% (inactive)
33 | O=C(Nc1ccccc1)Nc1nc2ccccc2s1 | 41.3% (active)
34 | CC(=O)O[C@@]1(C(C)=O)CCC2[C@H]3C=C(C)C4=CC(=O)CC[C@@]4(C)C3CC[C@]21C (some centres undefined) | 1.96% (inactive)
35 | CCc1ccccc1OCC(=O)Nc1ccc(C)c(S(=O)(=O)N2CCCCCC2)c1 | 3.67% (inactive)
36 | Nn1c(SCC(=O)Nc2cccc3ccccc23)nnc1-c1cc(-c2ccc(F)cc2)n[nH]1 | 9.39% (inactive)
37 | CCN1C(=O)[C@@H]2[C@@H]3CN(S(=O)(=O)c4ccccc4C)[C@@H](c4ccc(Cl)cc4)[C@@H]3C(=O)C[C@@H]2C1=O | 8.04% (inactive)
38 | CCSc1nnc(SCC(=O)NNC(=O)c2ccccc2F)s1 | 1.18% (inactive)
39 | COc1cc(SC#N)ccc1N=Cc1c(C)[nH]n(-c2ccc(C)cc2)c1=O | 6.39% (inactive)
40 | O=S1(=O)c2ccc(Br)cc2-n2nncc2CN1Cc1cccc(Cl)c1 | 7.4% (inactive)
41 | O=C(COC(=O)c1ccc2ncsc2c1)Nc1ccc(Cl)cc1 | 7.21% (inactive)
42 | O=C1c2ccccc2NC(c2ccccc2O)N1NS(=O)(=O)c1ccccc1 (centres undefined) | 2.81% (inactive)

Row | Compound | inhibition
43 | CCn1c(SCC(=O)Nc2ccc(S(=O)(=O)Nc3onc(C)c3C)cc2)nnc1-c1ccccc1 | 35.5% (active)
44 | Cc1ccc(CSc2nc(-c3ccccc3)c(C#N)c(=O)[nH]2)cc1 | 84.2% (active)
45 | O=C(Nc1ccccc1)Nc1nnc(COc2ccccc2F)s1 | 56.5% (active)
46 | NS(=O)(=O)c1ccc(NC(=S)NNC(=O)c2cccs2)cc1 | -2.42% (inactive)
47 | COC(=O)[C@@]12CCCCC=C1N(CCc1ccc(Cl)cc1)C(=O)[C@H]2CC(=O)NCc1ccc(OC)c(OC)c1 | 8.28% (inactive)
48 | Cc1c[nH]c2cccc(-c3ccc(Cl)cc3)c12 | 1.17% (inactive)
49 | Cc1cc(NC(=O)COC(=O)/C=C/c2ccc(C)o2)no1 | -0.62% (inactive)
50 | CC(C)CC(=O)N/C(N)=N/c1nc2ccccc2s1 | 0.1% (inactive)
51 | Cc1ccccc1NC(=O)COC(=O)c1ccc(Sc2ncn[nH]2)c([N+](=O)[O-])c1 | 6.52% (inactive)
52 | Cc1ccccc1S(=O)(=O)N1[C@@H](c2cccc(Cl)c2)C(C(=O)O)=CC[C@H]1c1ccc(Cl)cc1 | 81.4% (active)
53 | O=C(COc1ccc([N+](=O)[O-])cc1)Nc1cccc(C(=O)Nc2ccccc2C(=O)O)c1 | 77.5% (active)
54 | Nc1[nH]c(C(=O)c2ccc(Br)cc2)c(-c2ccc3c(c2)OCO3)c1C(=O)NCCc1c[nH]c2ccccc12 | 14.8% (inactive)
55 | Cc1ccc2c(CN3CCN(S(=O)(=O)c4ccccc4C(F)(F)F)CC3)cc(=O)oc2c1 | 10% (inactive)
56 | NC(c1csc(NC(=O)Nc2cccc(C(F)(F)F)c2)n1)C1CCCCC1 (centres undefined) | 35.2% (active)
57 | CN(C)S(=O)(=O)c1cccc(C(=O)N/N=C\c2ccco2)c1 | 3.29% (inactive)
58 | CCCCNc1cccc2c1S(=O)(=O)N[C@@H](C)CO2 | 0.84% (inactive)
59 | CCCCCNC(=O)C(c1ccc(OC)cc1)n1c(=O)c(-c2ccccc2)nc2ccccc21 (centres undefined) | 7.62% (inactive)
60 | Cc1c(C(C)c2ccccc2O)[nH]c2ccccc12 (centres undefined) | 4.84% (inactive)
61 | COC(=O)c1cc(S(=O)(=O)N2CCN(C(=O)C3CCCO3)CC2)cn1C (centres undefined) | 1.73% (inactive)
62 | Cc1ccc(Cn2cc(COC(=O)N(C)Cc3ccccc3)nn2)cc1 | 0.63% (inactive)
63 | CC(C)[C@@H](C)/C=C/[C@@H](C)[C@H]1CC[C@@H]2[C@]1(C)CCC1[C@]23C=C[C@]2(C[C@@H](O)CC[C@]12C)N(c1ccc([N+](=O)[O-])cn1)O3 (some centres undefined) | 27.1% (inactive)

Row | Compound | inhibition
64 | COc1cc(C(=S)NC2CCCCC2)ccc1O | 4.7% (inactive)
65 | COc1ccc2c(C)c(CCC(=O)NC3CC3)c(=O)oc2c1C | -3.01% (inactive)
66 | Nc1nc2c(ncn2[C@@H]2O[C@H](C(=O)N[C@@H](Cc3ccccc3)C(=O)NCc3ccccc3)[C@@H](O)[C@H]2O)c(=O)[nH]1 | 3.57% (inactive)
67 | COc1ccc(/C=C2\CC3(OC(C)=O)CCCN2C3)cc1 (centres undefined) | -0.3% (inactive)
68 | CCOc1ccc(C(=O)Nc2cccc(SC)c2)cc1 | -4.59% (inactive)
69 | N#CCC[C@H]1CC[C@]2(CCCN(Cc3ccc(Cl)cc3)C2)O1 | 1.52% (inactive)
70 | Clc1ccc(-n2c(SC/C=C/c3ccccc3)nnc2-c2ccco2)cc1 | 2.56% (inactive)
71 | N#Cc1ccccc1OC[C@@H](O)CN1CCC(C(O)(c2ccccc2)c2ccccc2)CC1 | 2.31% (inactive)
72 | O=C1CCC2(CCC(c3ccc(Cl)cc3)CC2)N1CCO (centres undefined) | 0.01% (inactive)
73 | COCCNC(=S)Nc1cc(S(=O)(=O)N2CCOCC2)ccc1N1CCCCC1 | 1.62% (inactive)
74 | Cc1cc(/C=N/Nc2ccc([N+](=O)[O-])cn2)c(C)n1-c1cccc(C(=O)O)c1 | 47.8% (active)
75 | COc1ccc(OCC(=O)Nc2nnc(-c3ccco3)s2)cc1 | 35.6% (active)
76 | Cc1c(C)c2c(OCC(=O)N[C@@H](C(=O)O)c3ccccc3)cc3c(c2oc1=O)CCC(C)(C)O3 | 41.1% (active)
77 | COc1ccc(-c2cc(=O)oc3cc(OC(C)C(=O)NCC4CCC(C(=O)O)CC4)ccc23)cc1 (centres undefined) | 8.77% (inactive)
78 | C[C@@H](CN1C2=NC[C@@H](Cc3ccccc3)N2C[C@H]1Cc1ccc(O)cc1)NC(=O)CCC1CCCCC1 | 10.8% (inactive)
79 | CNS(=O)(=O)c1ccc(NC(=O)C2CC(=O)N(c3ccc(Cl)cc3)C2)cc1 (centres undefined) | 6.47% (inactive)
80 | Cc1ccc(S(=O)(=O)N2[C@@H](c3cccc(Cl)c3)C(C(=O)O)=CC[C@H]2c2ccc(Cl)c(Cl)c2)cc1 | 25.1% (inactive)
81 | CC[C@@H](C)[C@H](NC(=O)CCc1c(C)c2cc3c4c(oc3c(C)c2oc1=O)CCCC4)C(=O)O | 36.8% (active)
82 | CCc1cc(-c2nnc(SCC(=O)NC3CC3)n2C)cs1 | -0.55% (inactive)
83 | Cc1cc(C(=O)NN=C/C=C/c2ccco2)n[nH]1 | 12% (inactive)
84 | COc1ccc(-n2c(COc3ccccc3)nnc2SCC(=O)Nc2ccc3c(c2)OCO3)cc1 | 3.35% (inactive)
